Rows were chosen to be rich in hits. Some 1.8% of all compounds tested hit in one or more screens of this group.
hiPSC survival: hiPSC single-cell survival enhancement; ATPlite luminescence; 100% = ROCK inhibitor wells, 0% = DMSO; survival enhancement, % at 20 µM; 0.044% of 360,000 active; AID 602274; in the data active = survival enhancement above about 18%;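 also: cells exposed to compounds for 16 hours before the ATP read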
ARNT TACC3 PPI: disruptors of human ARNT/TACC3 interaction; AlphaScreen His-ARNT PAS-B/GST-TACC3 binding, luminescence; TACC3 fragment carries E629A point mutation; Q9Y6A5; inhibition, % at 9.99 µM; 0.66% of 390,000 active;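 active = mean inhibition of replicates at least 50% and at least half of replicates each reaching 50%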;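 also: 0% = complete ARNT plus TACC3 wells and 100% = ARNT alone without TACC3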
ABCB6 inh MLPCN: human ABCB6 transporter inhibition | Q9NP58 | 0.19% of 360,000 active | K562-ABCB6 porphyrin accumulation, flow cytometry, 1 h; hits give low values | fluorescence ratio to DMSO, % at 10 µM;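 active = fluorescence ratio to DMSO below 75%, the collection mean minus 3 SD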;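 also: signal is porphyrin accumulated inside mitochondria; 100% equals median channel fluorescence of DMSO control wells; lower ratio means ABCB6 inhibition with less porphyrin fluorescence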
Target sequence (Q9NP58 whole entry, looked up): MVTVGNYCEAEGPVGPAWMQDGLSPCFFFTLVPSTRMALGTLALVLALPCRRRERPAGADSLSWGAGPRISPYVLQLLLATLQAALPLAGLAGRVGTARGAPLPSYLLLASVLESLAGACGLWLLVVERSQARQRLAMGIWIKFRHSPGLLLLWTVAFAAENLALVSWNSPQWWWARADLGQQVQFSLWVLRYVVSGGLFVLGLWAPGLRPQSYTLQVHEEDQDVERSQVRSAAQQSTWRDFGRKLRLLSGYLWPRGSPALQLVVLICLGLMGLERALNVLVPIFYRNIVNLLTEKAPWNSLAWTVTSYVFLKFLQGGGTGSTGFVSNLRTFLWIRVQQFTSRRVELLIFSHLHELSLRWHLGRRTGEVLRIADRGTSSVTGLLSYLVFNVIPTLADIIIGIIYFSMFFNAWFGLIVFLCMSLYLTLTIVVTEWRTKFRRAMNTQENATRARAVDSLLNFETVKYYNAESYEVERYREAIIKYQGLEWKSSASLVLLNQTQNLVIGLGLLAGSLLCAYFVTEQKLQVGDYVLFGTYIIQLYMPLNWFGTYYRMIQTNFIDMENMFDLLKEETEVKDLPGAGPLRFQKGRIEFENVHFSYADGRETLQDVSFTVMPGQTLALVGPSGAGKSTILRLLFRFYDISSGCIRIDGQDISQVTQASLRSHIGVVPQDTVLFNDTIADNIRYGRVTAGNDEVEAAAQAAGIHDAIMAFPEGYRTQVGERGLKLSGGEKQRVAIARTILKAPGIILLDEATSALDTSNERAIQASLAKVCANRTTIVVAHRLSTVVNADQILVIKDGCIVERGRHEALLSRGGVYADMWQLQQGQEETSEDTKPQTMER
INS-1E GSIS act: GLuc luminescence reporter in INS-1E cells, primary screen for activators of glucose-dependent secretion of insulin. AID 743287. activation, % at 16.6 µM. 0.61% of 370,000 active. INS-1E GLuc reporter insulin secretion, 2-3 h;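 active = lowest replicate activation of at least 40%, so every replicate reaches that level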;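 also: 0% = median of neutral control wells and 100% = median of IBMX positive control wells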
NRP1-CendR mod: alters CendR peptide binding to human NRP-1; FAM-RPARPAR peptide binding to NRP-1, fluorescence polarization; inhibition, % at 25 µM; 0.85% of 360,000 active;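 active = inhibition or corrected inhibition above about 18%, plus a signal ratio from 0.5 to 1.5, limit read from the data, passing the limit was not always enough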
AlphaScreen ctr: AlphaScreen artifact in ARNT/TACC3 counter-screen; shares compounds with ARNT TACC3 PPI; His-ARNT PASB-GST AlphaScreen artifact counter-screen, luminescence; AC50, µM (top dose mostly 68 µM), without a hit: at the highest dose activity change, negative = signal decrease; 50% of 1,200 active;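 active = every separate test run was called active for a drop in luminescence, with AC50 within twice the top valid dose, actives reach about 71 µM in these data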
* hit, by the source's call; . = no result given; [ ] = remark or other dose.

SMILES	hiPSC survival	ARNT TACC3 PPI	ABCB6 inh MLPCN	INS-1E GSIS act	NRP1-CendR mod	AlphaScreen ctr
COc1ccc(C[C@@H]2CCn3cc(nn3)COC[C@H](C)NC2=O)cc1	.	.	.	10.6	.	.
COc1ccc(CCNC(=O)CSc2nnc(Cc3csc(N)n3)n2C)cc1OC	-0.9	28.2*	100.0	2.8	-5.9	-9.9%
CS(=O)(=O)N1CC(=O)N2[C@H](CO)[C@@H](c3ccc(C#CC4CCCC4)cc3)[C@H]2C1	.	.	.	10.1	.	.
COc1cc(C2C(C#N)=C(N)Oc3n[nH]c(C)c32)ccc1OC(=O)c1ccccc1 (stereo not given)	0.1	60.3*	95.0	-12.4	1.8	-26.4%
O=C(CN1C(=O)C2CCCCC2C1=O)Nc1nc(-c2ccccn2)cs1 (stereo not given)	3.9	74.5*	98.0	.	-4.2	51.5µM*
COCC(=O)Nc1ccc2c(c1)C(=O)N(C)[C@H]1CC[C@@H](CC(=O)NCc3ccccc3F)O[C@H]1CO2	.	-20.7	.	0.7	.	.
C[C@@H]1CCCCO[C@@H](CN(C)C(=O)Nc2ccc(F)cc2)[C@H](C)CN([C@H](C)CO)C(=O)c2cc(NS(=O)(=O)c3ccc(Cl)cc3)ccc2O1	.	-14.2	.	-11.6	.	.
O=C(Nc1nc(-c2ccccn2)cs1)c1ccc([N+](=O)[O-])o1	-0.2	61.4*	96.0	-5.0	1.4	17.2µM*
O=C(Nc1cc(F)ccc1F)N[C@@H]1CC[C@H](CCNC(=O)c2cnccn2)O[C@@H]1CO	.	-2.7	.	-4.1	.	.
COc1ccc2c(c1OC)c(=O)n1c3ccc(OC(C)C(=O)NCCN4CCOCC4)cc3c3ccnc2c31 (stereo not given)	-1.3	9.2	101.0	-12.0	-6.6	.
O=C(N[C@H]1CC[C@@H](CCNS(=O)(=O)Cc2ccccc2)O[C@@H]1CO)c1ccc2c(c1)OCO2	.	22.3	.	2.6	.	.
Cc1noc(C)c1NC(=O)N[C@H]1CC[C@@H](CC(=O)N2CCCCC2)O[C@H]1CO	.	-5.9	.	4.8	.	.
CCc1ccc2c(c1)C1(NN=C(c3ccc(C)cc3)S1)C(=O)N2 (stereo not given)	-3.5	61.0*	91.0	.	0.6	2.78µM*
CCC(=O)NC(c1cc(Cl)c2cccnc2c1O)C1CC1 (stereo not given)	-2.6	57.5*	99.0	-4.8	-0.9	37.2µM*
O=C(NCC1CCCO1)c1onc(CSc2ccc(F)cc2)c1C(=O)O (stereo not given)	-1.0	23.6*	100.0	-3.6	2.1	-3.7%
COC(=O)c1ccc(CN2CC(=O)N3[C@@H](CO)[C@@H](c4ccc(Br)cc4)[C@@H]3C2)cc1	.	.	.	-19.9	.	.
O=C(C[C@H]1CC[C@@H](NC(=O)c2ccccc2)[C@H](CO)O1)Nc1ccc(-c2ccccc2)cc1	.	50.6*	.	-4.8	.	-1.0%[42 µM]
c1ccc(-c2cn(C[C@H]3CC[C@H](Cn4cc(-c5ccccn5)nn4)O3)nn2)nc1	-2.7	72.0*	99.0	5.9	-8.6	7.78µM*
Cc1cc2nc(-c3ccccn3)c(-c3ccccn3)nc2cc1C	-0.6	-4.6	93.0	3.8	4.6	.
COc1ccc(Br)cc1CNc1ccc(O)cc1	-1.6	13.6*	93.0	.	-6.2	52.8µM*
c1ccc(-c2ccc(CNc3nc(-c4ccccn4)nnc3-c3ccccc3)cc2)cc1	.	.	.	.	.	3.35µM*
Cc1cc(N2CCN(C3CCCCC3)CC2)n2nc(C)nc2n1	-0.1	-2.7	103.0	41.4	9.7	.
Cc1ccccc1CNc1nc(-c2ccccn2)nnc1-c1ccccc1	.	.	.	.	.	3.05µM*
O=C(Nc1nnc(-c2ccc(F)cc2)o1)c1ccco1	-1.7	41.7*	96.0	4.2	-5.6	-25.4%
Cc1ccc(CNc2nc(-c3ccccn3)nnc2-c2ccccc2)cc1	.	.	.	.	.	1.46µM*
SMILES	hiPSC survival	ARNT TACC3 PPI	ABCB6 inh MLPCN	INS-1E GSIS act	NRP1-CendR mod	AlphaScreen ctr
COc1ccc(-c2nc(CN3CCC(C(=O)NC4CCCc5ccccc54)CC3)c(C)o2)cc1OC (stereo not given)	-0.7	56.3*	99.0	-2.4	12.0	-10.4%
N#C[C@@H]1[C@@H](c2ccc(-c3ccc(F)cc3)cc2)[C@H](CO)N1c1nc(-c2ccccc2)cs1	.	56.2*	.	13.4	.	58µM*
N/C(=N\OS(=O)(=O)c1ccc(Cl)cc1)c1ccccn1	-0.7	53.1*	96.0	-5.2	4.4	-18.3%
COCC(=O)N1CC(=O)N2[C@H](CO)[C@@H](c3ccc(-c4cccnc4)cc3)[C@@H]2C1	.	.	.	15.2	.	.
O=C(Nc1nc(-c2ccccn2)cs1)c1cc(Cl)ccc1[N+](=O)[O-]	2.5	57.9*	96.0	-4.0	4.5	18.5µM*
C/C(=N\NC(=O)C(C)Oc1ccc([N+](=O)[O-])cc1)c1ccccn1 (stereo not given)	-2.5	54.0*	109.0	-2.1	-6.0	34.1µM*
COc1ccc(CNc2nc(-c3ccccn3)nnc2-c2ccccc2)cc1	.	.	.	.	.	1.71µM*
C[C@H]1CCCCO[C@@H](CN(C)Cc2ccc(C(=O)O)cc2)[C@@H](C)CN([C@@H](C)CO)C(=O)c2cc(NS(=O)(=O)c3ccc(F)cc3)ccc2O1	.	-0.3	.	6.4	.	.
COc1ccc(CN2C(C)C3C(C)=CC2C2C(=O)N(C)C(=O)C32)cc1 (stereo not given)	.	-5.3	.	.	.	.
COc1cccc(CNC(=O)COC(=O)c2ccc(C(=O)c3ccccc3)cc2)c1	-0.6	55.2*	93.0	2.2	5.3	-7.9%
Cc1c2ccccc2nc2c(F)c(NCCO)c(F)c(F)c12	-3.0	7.4	235.0	9.9	129.9	.
COc1ccc2c3c(n(C)c2c1)[C@H](CO)N(C(=O)Cc1ccccn1)CC31CCN(CC2CCOCC2)CC1	.	.	.	1.9	.	.
CC(C)NC(=O)Nc1ccc2c(c1)C(=O)N([C@H](C)CO)C[C@H](C)[C@H](CN(C)S(=O)(=O)c1ccccc1)OCCCC[C@H](C)O2	.	-0.5	.	-16.4	.	.
CN(C)c1ccc2c(c1)[C@H]1C[C@H](CC(=O)NCC3CC3)O[C@H](CO)[C@H]1O2	.	41.9	.	6.2	.	.
C/C(=N\NC(=O)c1c[nH]c2ccccc12)c1ccc(C)o1	-3.2	62.0*	96.0	.	-12.9	57.1µM*
COc1ccc(CN(C)C[C@H]2Oc3ccc(NC(=O)Cn4cnnn4)cc3C(=O)N([C@@H](C)CO)C[C@@H]2C)cc1	.	10.3	.	12.0	.	.
COc1ccc(CCNc2ccncn2)cc1	-1.1	-10.8	97.0	.	-17.7	.
Cc1ccc(Cl)cc1N1CCN(C(=O)C2(S(=O)(=O)c3ccc(Cl)cc3)CC2)CC1	3.1	-6.6	97.0	-26.1	-10.2	.
COCCN(C(=O)CNC(=O)c1cccs1)C(C(=O)NC1CCCCC1)c1ccco1 (stereo not given)	-0.1	-3.9	92.0	.	8.0	.
CCN(CC)C(=O)CSc1nnc(-c2ccccn2)n1-c1ccc(C)c(C)c1	-2.4	52.4*	96.0	.	-1.9	-9.0%
COc1ccc(CN(C)C[C@H]2OCCCC[C@H](C)Oc3ccc(NC(=O)Nc4ccc(OC)cc4)cc3C(=O)N([C@@H](C)CO)C[C@@H]2C)cc1	.	13.3	.	-34.9	.	.
c1ccc(-c2nnc(-c3ccccn3)nc2NCc2cccnc2)cc1	.	.	.	.	.	0.689µM*

Bioassay records deposited in PubChem by several laboratories.
